Data: PubChem BioAssay (NCATS)
Records with an inconclusive call do not appear. Where a call stands in place of a potency, no number is given. The source made the active and inactive calls. Calls come from the whole dose curve; as a rule, active = well fitted curve in the direction sought with a large enough effect; inconclusive = small, poorly fitted or top-dose-only effect, or another doubt; inactive = no such curve, though single readings can be large; an effect the other way counts as inactive or inconclusive.

Tests used:
[1] = molecular target: Muscarinic acetylcholine receptor M1 (Rattus norvegicus) (UniProt P08482); test: qHTS Assay for Antagonists of Acetylcholine Muscarinic M1 Receptor: Kinetic Measurement of Intracellular Calcium Response (AID 943); note: nearly all actives have a fitted effect of over 75% in size; note: potency is the fitted concentration of half-maximal effect
In short: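 Antagonism is measured as inhibition of the carbachol-evoked calcium rise in CHO cells transfected with rat M1. Cells are dye-loaded, exposed to compound for 10 min, then stimulated with 100 nM carbachol (EC80).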

[2] = molecular target: Cytochrome P450 2D6 (Homo sapiens) (UniProt P10635); test: qHTS Assay for Inhibitors and Substrates of Cytochrome P450 2D6 (AID 891); note: nearly all actives have a fitted effect of over 60% in size; note: potency is the fitted concentration of half-maximal effect
In short: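 Luminescent read-out of luciferin formed by 5 nM human CYP2D6 demethylating 30 uM Luciferin-ME EGE (Km level) over 60 min at room temperature after NADPH regeneration addition. Data normalized to full inhibition by 1.43 uM quinidine.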

[3] = molecular target: Cytochrome P450 2C19 (Homo sapiens) (UniProt P33261); test: qHTS Assay for Inhibitors and Substrates of Cytochrome P450 2C19 (AID 899); note: nearly all actives have a fitted effect of over 60% in size; note: potency is the fitted concentration of half-maximal effect
In short: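 In 50mM KPO4, the reaction held 5nM enzyme and KM-level (10uM) Luciferin-H EGE; it ran 60 min at 37C after NADPH regeneration and a 10 min compound preincubation. Luminescence values were scaled to 57uM ketoconazole as complete inhibition.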

[4] = molecular target: Cytochrome P450 3A4 (Homo sapiens) (UniProt P08684); test: qHTS Assay for Activators of Cytochrome P450 3A4 (AID 885); note: nearly all actives have a fitted effect of over 65% in size
In short: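 Using 20nM recombinant human CYP3A4 in potassium phosphate (200mM), substrate Luciferin-PPXE at 25uM, luminescent luciferin detection followed a 60-min RT NADPH reaction; data scaled to 57 uM ketoconazole.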

Cytochrome P450 3A4 (Homo sapiens), sequence (P08684 whole entry, looked up): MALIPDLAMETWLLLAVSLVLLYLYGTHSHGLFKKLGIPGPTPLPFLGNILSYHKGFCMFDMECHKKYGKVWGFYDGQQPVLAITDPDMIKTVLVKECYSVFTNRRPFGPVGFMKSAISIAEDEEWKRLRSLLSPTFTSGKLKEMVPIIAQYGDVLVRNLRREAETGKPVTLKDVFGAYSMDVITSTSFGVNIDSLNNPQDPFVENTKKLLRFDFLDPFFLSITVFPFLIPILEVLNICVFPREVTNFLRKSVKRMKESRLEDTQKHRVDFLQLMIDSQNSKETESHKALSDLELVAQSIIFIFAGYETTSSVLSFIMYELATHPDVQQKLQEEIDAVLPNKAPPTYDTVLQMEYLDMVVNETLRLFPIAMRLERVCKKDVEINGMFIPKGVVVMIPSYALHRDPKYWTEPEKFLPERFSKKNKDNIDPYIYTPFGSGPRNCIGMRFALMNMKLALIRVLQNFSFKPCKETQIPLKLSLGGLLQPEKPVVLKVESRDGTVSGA
Muscarinic acetylcholine receptor M1 (Rattus norvegicus), sequence (P08482 whole entry, looked up): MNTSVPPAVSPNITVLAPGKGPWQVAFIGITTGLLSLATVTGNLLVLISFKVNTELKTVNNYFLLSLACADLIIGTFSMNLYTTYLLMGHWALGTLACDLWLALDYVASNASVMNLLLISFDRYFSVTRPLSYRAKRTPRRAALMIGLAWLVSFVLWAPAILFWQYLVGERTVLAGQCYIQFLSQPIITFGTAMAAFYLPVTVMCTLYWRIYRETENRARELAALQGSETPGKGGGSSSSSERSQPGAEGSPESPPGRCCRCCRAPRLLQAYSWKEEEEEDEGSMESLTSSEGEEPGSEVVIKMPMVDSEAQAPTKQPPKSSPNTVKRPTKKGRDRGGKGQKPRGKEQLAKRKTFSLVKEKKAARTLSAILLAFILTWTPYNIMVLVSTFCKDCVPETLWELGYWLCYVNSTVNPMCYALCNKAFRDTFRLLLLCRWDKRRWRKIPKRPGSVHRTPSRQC
Cytochrome P450 2D6 (Homo sapiens), sequence (P10635 whole entry, looked up): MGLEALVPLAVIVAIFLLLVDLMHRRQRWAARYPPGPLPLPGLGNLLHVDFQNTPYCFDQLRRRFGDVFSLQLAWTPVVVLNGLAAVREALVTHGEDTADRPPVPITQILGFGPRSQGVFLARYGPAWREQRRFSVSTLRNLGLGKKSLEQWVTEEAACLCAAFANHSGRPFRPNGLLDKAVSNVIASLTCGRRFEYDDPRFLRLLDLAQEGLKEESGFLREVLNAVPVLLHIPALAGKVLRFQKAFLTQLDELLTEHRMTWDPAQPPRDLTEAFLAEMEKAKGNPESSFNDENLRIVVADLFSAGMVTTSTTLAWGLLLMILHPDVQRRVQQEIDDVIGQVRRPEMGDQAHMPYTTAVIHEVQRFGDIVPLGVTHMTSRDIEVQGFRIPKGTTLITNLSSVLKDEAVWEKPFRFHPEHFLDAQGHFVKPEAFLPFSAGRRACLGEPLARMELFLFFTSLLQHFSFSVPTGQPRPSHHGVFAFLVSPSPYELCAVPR
Cytochrome P450 2C19 (Homo sapiens), sequence (P33261 whole entry, looked up): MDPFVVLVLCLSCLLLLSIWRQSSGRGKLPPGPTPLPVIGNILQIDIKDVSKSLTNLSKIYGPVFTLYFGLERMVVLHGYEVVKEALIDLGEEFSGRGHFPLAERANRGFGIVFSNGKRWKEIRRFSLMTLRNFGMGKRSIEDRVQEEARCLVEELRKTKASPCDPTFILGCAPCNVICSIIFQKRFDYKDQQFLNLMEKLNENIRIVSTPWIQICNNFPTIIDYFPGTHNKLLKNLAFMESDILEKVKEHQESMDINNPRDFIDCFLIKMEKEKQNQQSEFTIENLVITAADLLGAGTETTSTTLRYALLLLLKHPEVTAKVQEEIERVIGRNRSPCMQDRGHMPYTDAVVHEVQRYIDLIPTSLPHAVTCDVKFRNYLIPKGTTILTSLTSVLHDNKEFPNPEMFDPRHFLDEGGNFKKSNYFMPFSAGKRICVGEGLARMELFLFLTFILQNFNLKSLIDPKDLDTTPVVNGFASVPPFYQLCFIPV

O=C(O)[C@H]1CCN1
Potency [1]: inactive

CCc1ccc(CCN2CCCCC2)nc1
Potency [2]: 1580 nM (active)

NNc1c(C(N)=O)c2c(N)ncnc2n1[C@@H]1O[C@H](CO)[C@@H](O)[C@@H]1O
Potency [2]: inactive | Potency [3]: inactive

O=C(O)c1cc[c]([Hg][S]c2ncnc3nc[nH]c23)cc1
Potency [3]: 631 nM (active)

C[C@@H](Cc1ccc(O)cc1)NC[C@@H](O)c1cc(O)cc(O)c1
Potency [1]: inactive

COC1=C(C)C(=O)c2c(c(COC(N)=O)c3n2C[C@@H]2[C@@H]3N2C)C1=O (some centres undefined)
Potency [2]: 1580 nM (active)

Cc1ccc(S(=O)ON2CCC(C(=O)O)(c3ccccc3)CC2)cc1 (centres undefined)
Potency [3]: inactive

Cc1ccc(NC(=[OH+])c2cc3ccccc3cc2O)c(C)c1.Cc1ccc(NC(=[OH+])c2cc3ccccc3cc2O)c(C)c1.[Ni]
Potency [3]: 2000 nM (active)

CSC([N-]/N=C/c1cccc(C)n1)=[S]=[Cu].CS[C@H]([S-])[N-]/N=C/c1cccc(C)n1
Potency [3]: 199 nM (active)

COc1ccc2c(c1)[C@]13CCCC[C@@H]1[C@H](C2)NCC3
Potency [4]: inactive | Potency [2]: 6310 nM (active)

C=C[C@@H]1CN2CC[C@H]1C[C@H]2[C@H](O)c1ccnc2ccccc12
Potency [2]: 3980 nM (active)

CC(C)CNCCc1ccccn1
Potency [3]: inactive

C[C@@]12CC[C@H]3[C@@H](CC=C4C[C@H](OS(=O)(=O)O)CC[C@]43C)[C@H]1CCC2=O
Potency [1]: inactive

CC(C)[C@@]1(NC(=O)[C@H]2C[C@H]3c4cccc5[nH]cc(c45)C[C@@H]3N(C)C2)O[C@]2(O)[C@H]3CCCN3C(=O)[C@H](Cc3ccccc3)N2C1=O
Potency [3]: 6310 nM (active)

COc1ccc2c3c1O[C@@H]1C(=O)CC[C@@]4(O)[C@@H](C2)N(CC2CC2)CC[C@]314
Potency [2]: 5010 nM (active)

C[C@]12CC[C@H](O)C[C@@H]1CC[C@H]1[C@H]2CC[C@]2(C)[C@H](C(=O)CO)CC[C@@H]12
Potency [4]: inactive | Potency [1]: inactive

N[C@H](CCl)C(=O)O
Potency [1]: inactive

O=C(Nc1cc[c]([Sb](=[O])([OH])[OH])cc1)c1ccccc1
Potency [2]: inactive | Potency [3]: inactive

C[N+]1(C)C2CC(OC(=O)C(CO)c3ccccc3)CC1[C@@H]1O[C@H]21 (some centres undefined)
Potency [4]: inactive

Oc1ccc2c3c1O[C@@H]1c4[nH]c5c(c4C[C@@]4(O)[C@@H](C2)N(CC2CC2)CC[C@]314)C[C@]1(O)[C@@H]2Cc3ccc(O)c4c3[C@@]1(CCN2CC1CC1)[C@H]5O4
Potency [4]: inactive | Potency [1]: inactive

C[N+]1(C)CCc2cc3c(cc2[C@@H]1[C@@H]1OC(=O)c2c1ccc1c2OCO1)OCO3
Potency [4]: inactive

CO[C@@H]1CC=C2CCN3CCC4=C(CC(=O)OC4)[C@]23C1
Potency [4]: inactive

C[C@@]12CC[C@H]3[C@@H](CC[C@@H]4C[C@H](O)CC[C@]43C)[C@H]1CC[C@H]2O
Potency [4]: inactive

CCn1cnc2c(Nc3cccc(Cl)c3)nc(N[C@@H]3CCCC[C@H]3N)nc21
Potency [4]: inactive | Potency [3]: inactive

CC(C)C[C@H](NP(=O)(O)O[C@@H]1O[C@@H](C)[C@@H](O)[C@@H](O)[C@H]1O)C(=O)N[C@@H](Cc1c[nH]c2ccccc12)C(=O)O
Potency [1]: inactive

CC(C)[C@@]1(NC(=O)[C@@H]2C=C3c4cccc5[nH]cc(c45)C[C@@H]3N(C)C2)O[C@]2(O)[C@H]3CCCN3C(=O)[C@H](Cc3ccccc3)N2C1=O
Potency [2]: inactive | Potency [3]: inactive

C=CCN1CC[C@]23c4c5ccc(O)c4O[C@@H]2/C(=N/NC(=O)c2ccccc2)CC[C@@]3(O)[C@H]1C5
Potency [1]: inactive

C[C@@H]1Cc2cc3c(cc2C(c2ccc(N)cc2)=NN1)OCO3
Potency [3]: 2000 nM (active)

CC(=O)c1c(O)c(C)c(O)c(Cc2c(O)c3c(c(C(=O)/C=C\c4ccccc4)c2O)OC(C)(C)C=C3)c1O
Potency [4]: inactive | Potency [2]: inactive | Potency [3]: 2000 nM (active) | Potency [1]: inactive

O=C(O)[C@H]1[C@H](C(=O)O)[C@H]2CC[C@@H]1O2
Potency [1]: inactive

COc1cc(C[C@H](C)N)c(OC)cc1I
Potency [1]: 891 nM (active)

NC[C@H](O)c1cc(O)c(O)cc1F
Potency [4]: inactive

C[C@@H]1O[C@H]1P(=O)(O)O
Potency [1]: inactive

CCNC(=O)[C@@H]1O[C@@H](n2cnc3c(N)ncnc32)[C@@H](O)[C@H]1O
Potency [3]: inactive | Potency [1]: inactive

CC(C)N[C@@H](C)Cc1ccc(I)cc1
Potency [1]: 8910 nM (active)

N[C@H](Cn1ccc(=O)[nH]c1=O)C(=O)O
Potency [2]: 3980 nM (active) | Potency [1]: inactive

N[C@H](Cn1cc(I)c(=O)[nH]c1=O)C(=O)O
Potency [2]: inactive | Potency [3]: inactive

N[C@H](Cn1oc(=O)[nH]c1=O)C(=O)O
Potency [2]: inactive | Potency [3]: inactive

C[Se]C[C@@H](N)C(=O)O
Potency [3]: inactive | Potency [1]: inactive
